{"source": "PubChem BioAssay (NCATS)", "note": "Values joined by “and” are separate entries in the source; they are usually repeats but may differ in a detail not shown here. Identical values can stand only once. Inconclusive results are not listed. A structure can be active in one record and inactive in another. Active and inactive are the calls of the source. Calls come from the whole dose curve; as a rule, active = well fitted inhibition curve with a large enough effect; inconclusive = small, poorly fitted or top-dose-only effect; inactive = flat fitted curve, though single readings scatter. Potency is the fitted concentration of half-maximal effect.", "data": [{"test": "P-glycoprotein substrates identified in KB-8-5-11 adenocarcinoma cell line, qHTS therapeutic library screen (AID 1346987); note: nearly all actives have a fitted effect of over 65% in size", "conditions": "KB-8-5-11 (P-gp overexpressing) viability, CellTiter-Glo, 72 h; series mostly up to 44.5 µM", "excerpt": "The ATP-binding cassette transporters P-glycoprotein (P-gp) is known to limit brain penetration of many chemotherapy drugs. […] As such, we developed a high-throughput screen (HTS) to identify substrates of P-gp from a series of chemical libraries including the National Center for Advancing Translational Sciences Pharmaceutical Collection NPC, 2,816 compounds), testing a total of 10,804 compounds, most of which have known mechanisms of action. We used the CellTiter-Glo viability assay to test library compounds against the parental KB-3-1 human cervical adenocarcinoma cell line and the colchicine-selected sub-line KB-8-5-11 that over-expresses P-gp. KB-8-5-11 cells were also tested in the presence of a P-gp inhibitor (tariquidar) to assess reversability of transporter-mediated resistance. Of the tested compounds, a total of 90 P-gp substrates were identified including 55 newly identified P-gp substrates. Substrates were confirmed using an orthogonal killing assay against HEK-293 cells transfected with P-gp. As exemplars, we confirmed that […] (cyclin-dependent kinase inhibitor); AT9283, (Janus kinase 2/3 inhibitor); ispinesib (kinesin spindle protein inhibitor); gedatolisib (PKI-587, phosphoinositide 3-kinase/mammalian target of rampamycin inhibitor); GSK-690693 (AKT inhibitor); and KW-2478 (heat shock protein 90 inhibitor) were substrates , and direct ATPase stimulation was assessed. ABCG2 was also found to confer high levels of resistance to AT9283, GSK-690693 and gedatolisib, while ispinesib, AT7519 and KW-2478 were weaker substrates.\nThe HeLa derivative cell line, KB-3-1, and its colchicine-selected, P-gp-overexpressing subline, KB-8-5-11 were maintained in DMEM with 10% FCS and Pen/Strep with glutamine at 37 degree C in 5% CO2. For KB-8-5-11 cells, colchicine was added to the medium at a concentration of 100 ng/mL. HEK-293 cells transfected with empty vector (pcDNA) or vector containing human ABCB1 (MDR-19) or ABCG2 (R-5) have been described previously (Robey, Lin, Qiu, Chan & Bates, 2011) and were maintained in EMEM supplemented with 10% FCS, Pen/Strep and glutamine with 2 mg/ml G418 to select for the expression of the transporter. Cultures were confirmed to be free of mycoplasma infection using the MycoAlert Mycoplasma Detection Kit (Lonza, Walkersville, MD). For the screen, assay medium was identical to culture medium except for KB-8-5-11 where colchicine was excluded from the medium.\nAll cell lines were plated into 1536-well plates at 500 cells/well in 5 uL media. Compounds were then pinned in dose-response using a 1536-head pin tool (Kalypsis, San Diego, CA) and plates were incubated at 37 degree C in 5% CO2 for an additional 72 h. CellTiter-Glo reagent (Promega) was dispensed into the wells, incubated for 5 min and luminescence was read on a ViewLux instrument (Perkin-Elmer). Cytotoxic compounds were defined as those that yielded a curve class of -1.1, -1.2, -2.1, -2.2, -2.3, or -2.4, a maximum response of >50% and an AC50 of < 10 uM. Cherry-picked hits from screening analysis were tested with both the KB pair of cell lines, and the pcDNA (empty vector control) and MDR-19 (P-gp overexpressing) pair were tested, in the absence and presence of tariquidar.", "values": [{"smiles": "CC(C)C[C@H](NC(=O)CNC(=O)c1cc(Cl)ccc1Cl)B(O)O", "Potency": "1.32 µM (active)"}, {"smiles": "C[C@@H](Oc1cc(-n2cnc3ccc(CN4CCN(C)CC4)cc32)sc1C(N)=O)c1ccccc1C(F)(F)F", "Potency": "0.118 µM (active)"}, {"smiles": "CC(C)(O)c1cc2nc(-c3cnc(N)nc3)nc(N3CCOCC3)c2s1", "Potency": "105 nM (active) and 517 nM (active)"}, {"smiles": "CC(C)[C@H](C(=O)Nc1ccc(C(=O)NO)cc1)c1ccccc1", "Potency": "1.48 µM (active)"}, {"smiles": "C1=CCOCc2cc(ccc2OCCN2CCCC2)Nc2nccc(n2)-c2cccc(c2)OCC1", "Potency": "3.32 µM (active)"}, {"smiles": "CCS(=O)(=O)c1cccc(-c2cc(C(=O)NC3CCN(C)CC3)c(C)c3[nH]c4ncc(C)cc4c23)c1", "Potency": "inactive"}, {"smiles": "Cc1cn2cc(C(=O)N(C)CCO)cc(N[C@@H]3CCOc4cccc(C)c43)c2n1", "Potency": "inactive"}, {"smiles": "C#Cc1cccc(Nc2ncnc3cc(OC)c(OCCCCCCC(=O)NO)cc23)c1", "Potency": "10.5 µM (active) and 14.6 µM (active)"}, {"smiles": "Cc1ccc(-c2ncn(-c3ccc(Nc4nccc(-c5cccc(N6CCOCC6)c5)n4)cc3)n2)cn1", "Potency": "1.05 µM (active)"}, {"smiles": "COC(=O)[C@]12CCC(C)(C)C[C@@H]1[C@@H]1C(=O)C=C3[C@@]4(C)C=C(C#N)C(=O)C(C)(C)[C@@H]4CC[C@@]3(C)[C@]1(C)CC2", "Potency": "0.743 µM (active)"}, {"smiles": "CCCNC(=O)Nc1ccc(Oc2ncnc3cc(OC)c(OC)cc23)cc1Cl", "Potency": "inactive"}, {"smiles": "Cn1cc(-c2[nH]c3cc(NC(=O)[C@H](N)C4CCCCC4)cc4c3c2C=NNC4=O)cn1", "Potency": "inactive"}, {"smiles": "CC1(O)CC(c2nc(-c3ccc4ccc(-c5ccccc5)nc4c3)c3c(N)nccn23)C1", "note": "(stereo not given)", "Potency": "14.8 µM (active) and 9.2 µM (active)"}, {"smiles": "CC[C@@]1(O)C(=O)OCc2c1cc1n(c2=O)Cc2cc3cc(O)ccc3nc2-1", "Potency": "1.16 µM (active) and 1.05 µM (active)"}, {"smiles": "CC(C)(C)OC(=O)Nc1ccc(-c2cc(C(=O)NCCCCCCC(=O)NO)no2)cc1", "Potency": "8.33 µM (active)"}, {"smiles": "CC(C)c1cnn2c(NCc3ccccc3)cc(N[C@@H](CO)[C@H](O)CO)nc12", "Potency": "1.18 µM (active) and 4.61 µM (active)"}, {"smiles": "CC(=O)OCCN1C(=O)c2c(C)nc3ccc(S(=O)(=O)N4CCOCC4)cc3c2C1=O", "Potency": "inactive"}, {"smiles": "COc1ccc(OC)c(-c2nnc3ccc(-c4ccc(OC)c(O[C@@H]5CCOC5)c4)nn23)c1", "Potency": "4.61 µM (active)"}, {"smiles": "CNC(=O)c1cc(Oc2ccc(NC(=O)Nc3cc(C(C)(C)C)nn3-c3ccc4ncccc4c3)c(F)c2)ccn1", "Potency": "18.7 µM (active)"}, {"smiles": "CCCCCCCCCC(=O)N[C@@H](Cc1c[nH]c2ccccc12)C(=O)N[C@H](CC(N)=O)C(=O)N[C@@H](CC(=O)O)C(=O)N[C@@H]1C(=O)NCC(=O)N[C@@H](CCCN)C(=O)N[C@@H](CC(=O)O)C(=O)N[C@H](C)C(=O)N[C@@H](CC(=O)O)C(=O)NCC(=O)N[C@H](CO)C(=O)N[C@@H]([C@@H](C)CC(=O)O)C(=O)N[C@@H](CC(=O)c2ccccc2N)C(=O)O[C@@H]1C", "Potency": "inactive"}, {"smiles": "O=C(O)C1(Cc2cccc(Nc3nccs3)n2)CCC(Oc2cccc(Cl)c2F)CC1", "note": "(stereo not given)", "Potency": "0.411 µM (active)"}, {"smiles": "C[C@@]12O[C@@H](C[C@]1(O)CO)n1c3ccccc3c3c4c(c5c6ccccc6n2c5c31)CNC4=O", "Potency": "2.35 µM (active) and 1.46 µM (active)"}, {"smiles": "COc1cc(-c2nn(C3CCC(N4CCN(C(C)=O)CC4)CC3)c3ncnc(N)c23)ccc1NC(=O)c1cc2ccccc2n1C", "note": "(stereo not given)", "Potency": "inactive and 20.6 µM (active)"}, {"smiles": "CC(C)c1nn(-c2c(Cl)cccc2Cl)c2nc(Cc3ccc(OCCO)cc3)[nH]c(=O)c12", "Potency": "118 nM (active) and 103 nM (active)"}, {"smiles": "Cc1cc(Nc2cc(CN3CCOCC3)c3nc(C)c(Cc4ccc(Cl)cc4F)n3n2)n[nH]1", "Potency": "13.2 µM (active) and 16.4 µM (active)"}, {"smiles": "O=C(NC1CCNCC1)c1[nH]ncc1NC(=O)c1c(Cl)cccc1Cl", "Potency": "inactive"}, {"smiles": "CCCn1c(=O)c2[nH]c(-c3cnn(Cc4cccc(C(F)(F)F)c4)c3)nc2n(CC)c1=O", "Potency": "inactive"}, {"smiles": "CCOc1ccccc1OCCNC(C)Cc1ccc(OC)c(S(N)(=O)=O)c1", "note": "(stereo not given)", "Potency": "inactive"}, {"smiles": "C=CC(=O)Nc1cccc(Oc2nc(Nc3ccc(N4CCN(C)CC4)cc3OC)ncc2Cl)c1", "Potency": "inactive and 20.6 µM (active)"}, {"smiles": "COc1ccc(C=Cc2cc(OC)c(OC)c(OC)c2)cc1O", "Potency": "0.001 µM (active)"}, {"smiles": "COC(=O)Nc1nc2ccc(C(=O)c3ccc(F)cc3)cc2[nH]1", "Potency": "418 nM (active) and 1.03 µM (active)"}, {"smiles": "Cc1ccc(NC(=O)C2(c3ccc4c(c3)OC(F)(F)O4)CC2)nc1-c1cccc(C(=O)O)c1", "Potency": "526 nM (active) and inactive"}, {"smiles": "CC(C)c1ccc(Cn2ccc3c4c(N)nc(NC5CC5)nc4ccc32)cc1", "Potency": "1.18 µM (active)"}, {"smiles": "O=c1c2ccccc2nc2n1CCc1c-2[nH]c2ccccc12", "Potency": "inactive"}, {"smiles": "CNC(=O)CN1CCC(Oc2cc3c(Nc4cccc(Cl)c4F)ncnc3cc2OC)CC1", "Potency": "inactive"}, {"smiles": "CC[C@@H]1C(=O)N(C)c2cnc(Nc3ccc(C(=O)NC4CCN(C)CC4)cc3OC)nc2N1C1CCCC1", "Potency": "0.418 µM (active)"}, {"smiles": "Cc1coc2c1C(=O)C(=O)c1c-2ccc2c1CCCC2(C)C", "Potency": "inactive and 9.2 µM (active)"}, {"smiles": "COc1ccc(C(=O)CC2(O)C(=O)Nc3c(Cl)ccc(Cl)c32)cc1", "note": "(stereo not given)", "Potency": "2.64 µM (active) and 1.16 µM (active)"}, {"smiles": "COc1cccc2nc(-c3cccs3)nc(NN3C(=O)C=C(C)C3=O)c12", "Potency": "469 nM (active) and 1.64 µM (active)"}, {"smiles": "Cc1ccc(C(=O)Nc2ccc(CN3CCN(C)CC3)c(C(F)(F)F)c2)cc1C#Cc1cnc2cccnn12", "Potency": "2.09 µM (active) and 3.66 µM (active)"}]}]}
